Measured values from PubChem BioAssay AID1159580 (chemical genetic matrix, 2015).
Among all 5,500 compounds or so, about 2,000 (36%) were called active. About 18% were inconclusive and are not listed. No stated cut-off is given here; in the data, active means normalized growth mostly below about 0.91 (no sharp cut-off); inconclusive means no clear call, values can overlap the other calls; inactive means mostly above about 0.92. Some of the results follow.

Assay: chemical genetic growth profiling, strain panel (AID 1159580);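 further: tested at 20 µM; growth read once vehicle control cultures reached saturation at 30 °C; 1 = growth at the plate median or of vehicle wells; lower values mean less growth of the strain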
Conditions: growth OD
[1] = S. cerevisiae deletion strains, locus YAL040C, strain CLN3, hits give low values
[2] = S. cerevisiae deletion strains, locus YCL061C, strain MRC1 (second series), hits give low values
[3] = S. cerevisiae deletion strains, locus YDR150W, strain NUM1, hits give low values
[4] = S. cerevisiae deletion strains, locus YDR363W, strain ESC2, hits give low values
[5] = S. cerevisiae deletion strains, locus YER002W, strain NOP16, hits give low values
[6] = S. cerevisiae deletion strains, locus YGR229C, strain SMI1, hits give low values
[7] = S. cerevisiae deletion strains, locus YJR075W, strain HOC1, hits give low values
[8] = S. cerevisiae deletion strains, locus YMR263W, strain SAP30, hits give low values
[9] = S. cerevisiae deletion strains, locus YMR307W, strain GAS1, hits give low values
[10] = S. cerevisiae deletion strains, locus YNL128W, strain TEP1, hits give low values
[11] = S. cerevisiae deletion strains, locus YNL153C, strain GIM3, hits give low values
[12] = S. cerevisiae deletion strains, locus YNL175C, strain NOP13, hits give low values
[13] = S. cerevisiae deletion strains, locus YNL197C, strain WHI3, hits give low values
[14] = S. cerevisiae deletion strains, locus YNL224C, strain SQS1, hits give low values
[15] = S. cerevisiae deletion strains, locus YNL322C, strain KRE1, hits give low values
[16] = S. cerevisiae deletion strains, locus YOR083W, strain WHI5 (second series), hits give low values
[17] = S. cerevisiae deletion strains, locus YPL241C, strain CIN2, hits give low values

Measured: normalized growth

O=C(O)CCCCCC[C@H]1C(=O)NC(=O)N1CC[C@@H](O)C1CCCCC1
inactive: [1] 0.969 | [2] 0.985 | [3] 0.996 | [4] 0.985 | [5] 0.936 | [6] 0.999 | [7] 0.996 | [8] 0.993 | [9] 1 | [10] 0.942 | [11] 0.971 | [12] 0.987 | [13] 0.962 | [14] 0.982 | [15] 0.99 | [16] 0.985

COc1ccccc1C1OC(=O)CC1C(=O)O (centres undefined)
inactive: S. cerevisiae deletion strains, locus YBR229C, strain ROT2, hits give low values 1.02 | S. cerevisiae deletion strains, locus YCL061C, strain MRC1, hits give low values 0.989 | S. cerevisiae deletion strains, locus YDL101C, strain DUN1, hits give low values 1 | S. cerevisiae deletion strains, locus YDL134C, strain PPH21, hits give low values 1.03 | [3] 0.947 | S. cerevisiae deletion strains, locus YEL061C, strain CIN8, hits give low values 1 | S. cerevisiae deletion strains, locus YGR078C, strain PAC10, hits give low values 0.987 | S. cerevisiae deletion strains, locus YHR030C, strain SLT2, hits give low values 0.963 | S. cerevisiae deletion strains, locus YHR087W, strain rtc3, hits give low values 1.03 | S. cerevisiae deletion strains, locus YJL187C, strain SWE1, hits give low values 1.01 | S. cerevisiae deletion strains, locus YJR043C, strain POL32, hits give low values 0.98 | [7] 0.986 | S. cerevisiae deletion strains, locus YLR039C, strain RIC1, hits give low values 1.02 | S. cerevisiae deletion strains, locus YLR058C, strain SHM2 (second series), hits give low values 1.01 | S. cerevisiae deletion strains, locus YLR085C, strain ARP6, hits give low values 1.02 | S. cerevisiae deletion strains, locus YLR262C, strain YPT6, hits give low values 1.02 | S. cerevisiae deletion strains, locus YML094W, strain GIM5, hits give low values 1.02 | S. cerevisiae deletion strains, locus YMR219W, strain ESC1, hits give low values 1.01 | [8] 0.968 | [10] 1.02 | [11] 1 | S. cerevisiae deletion strains, locus YNL298W, strain CLA4 (second series), hits give low values 0.998 | [15] 0.999 | S. cerevisiae deletion strains, locus YNR030W, strain Alg12, hits give low values 1.01 | S. cerevisiae deletion strains, locus YOL006C, strain TOP1, hits give low values 1.07 | S. cerevisiae deletion strains, locus YPL055C, strain LGE1, hits give low values 0.955 | [17] 0.989 | S. cerevisiae deletion strains, locus YPR135W, strain CTF4, hits give low values 1.02 | S. cerevisiae strains, strain wild type, hits give low values 1.02

N=C(N)c1ccc(N)cc1
inactive: S. cerevisiae deletion strains, locus YAL013W, strain DEP1, hits give low values 1.01 | [1] 0.975 | [2] 0.998 | [4] 0.981 | [5] 0.997 | [6] 1.01 | [9] 1 | [10] 0.978 | [11] 1 | [12] 1.01 | [13] 0.994 | [14] 0.968 | [16] 0.981 | [17] 1
